Screens as filed in PubChem BioAssay.
HP1b binding inh = blocks HP1-beta chromodomain binding to methylated histone tails. 0.56% of 390,000 active. AlphaScreen HP1-beta / biotin-H3K9me3 peptide binding. P83916. Potency, µM (top dose mostly 114 µM), without a hit: at the highest dose activity change, negative = inhibition, actives largely listed as inhibitors. AID 540317; also: nearly all actives have a fitted effect of over 70% in size
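HP1-beta protein (50 nM final) preincubated 30 min at room temperature with biotinylated H3(1-18)K9me3 peptide (50 nM) in PBS pH 7.4, 0.01% Tween-20, then compound added for 30 min. AlphaScreen streptavidin donor/nickel chelate acceptor beads (10 ug/mL final), 30 min dark, luminescence read.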
BAZ2B inh = BAZ2B (human) inhibition; Q9UIF8; AlphaScreen BAZ2B-H3K14Ac peptide displacement; Potency, µM (highest dose often 114 µM), inactives show at the top dose activity change, negative = inhibition, hits mostly inhibitors; 4.4% of 360,000 active; AID 504333; also: % is scaled to controls: 0 for no effect and ±100 for the full control effect; nearly all actives have a fitted effect of over 60% in size
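Inhibition is scored as reduced AlphaScreen emission. The BAZ2B/b-H3(5-23)K14Ac complex (50 nM each) in PBS pH 7.4, 0.01% Tween-20 meets compound (up to 110 uM) for 30 min at RT before bead addition.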
G9a inh = G9a (human) methyltransferase inhibition; Potency, µM (titrated, usually from 102 µM), inactives show top-dose activity, negative = inhibition, actives largely listed as inhibitors; G9a H3K9 monomethylation, AlphaScreen, 2 h; 8.8% of 350,000 active; Q96KQ7; also: % is scaled to controls: 0 for no effect and ±100 for the full control effect; nearly all actives have a fitted effect of over 75% in size
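G9a (20 nM) preincubated 15 min RT with compounds, then 500 nM biotinylated H3K9 peptide and 20 uM SAM added; 2 h RT reaction. Monomethyl-H3K9 product detected by AlphaScreen with anti-H3K9me1 antibody, streptavidin donor and anti-rabbit IgG acceptor beads.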
JMJD2A Tudor inh = blocks the human JMJD2A Tudor domain | O75164 | AlphaScreen JMJD2A-Tudor / H3K4me3 peptide binding | Potency, µM (series often up to 114 µM), without a hit: at the top dose activity change, negative = inhibition, usual class: inhibitors | 4.4% of 390,000 active | AID 504339; also: % is scaled to controls: 0 for no effect and ±100 for the full control effect; nearly all actives have a fitted effect of over 50% in size
Target sequence (O75164 whole entry, looked up, the tested form may be a part): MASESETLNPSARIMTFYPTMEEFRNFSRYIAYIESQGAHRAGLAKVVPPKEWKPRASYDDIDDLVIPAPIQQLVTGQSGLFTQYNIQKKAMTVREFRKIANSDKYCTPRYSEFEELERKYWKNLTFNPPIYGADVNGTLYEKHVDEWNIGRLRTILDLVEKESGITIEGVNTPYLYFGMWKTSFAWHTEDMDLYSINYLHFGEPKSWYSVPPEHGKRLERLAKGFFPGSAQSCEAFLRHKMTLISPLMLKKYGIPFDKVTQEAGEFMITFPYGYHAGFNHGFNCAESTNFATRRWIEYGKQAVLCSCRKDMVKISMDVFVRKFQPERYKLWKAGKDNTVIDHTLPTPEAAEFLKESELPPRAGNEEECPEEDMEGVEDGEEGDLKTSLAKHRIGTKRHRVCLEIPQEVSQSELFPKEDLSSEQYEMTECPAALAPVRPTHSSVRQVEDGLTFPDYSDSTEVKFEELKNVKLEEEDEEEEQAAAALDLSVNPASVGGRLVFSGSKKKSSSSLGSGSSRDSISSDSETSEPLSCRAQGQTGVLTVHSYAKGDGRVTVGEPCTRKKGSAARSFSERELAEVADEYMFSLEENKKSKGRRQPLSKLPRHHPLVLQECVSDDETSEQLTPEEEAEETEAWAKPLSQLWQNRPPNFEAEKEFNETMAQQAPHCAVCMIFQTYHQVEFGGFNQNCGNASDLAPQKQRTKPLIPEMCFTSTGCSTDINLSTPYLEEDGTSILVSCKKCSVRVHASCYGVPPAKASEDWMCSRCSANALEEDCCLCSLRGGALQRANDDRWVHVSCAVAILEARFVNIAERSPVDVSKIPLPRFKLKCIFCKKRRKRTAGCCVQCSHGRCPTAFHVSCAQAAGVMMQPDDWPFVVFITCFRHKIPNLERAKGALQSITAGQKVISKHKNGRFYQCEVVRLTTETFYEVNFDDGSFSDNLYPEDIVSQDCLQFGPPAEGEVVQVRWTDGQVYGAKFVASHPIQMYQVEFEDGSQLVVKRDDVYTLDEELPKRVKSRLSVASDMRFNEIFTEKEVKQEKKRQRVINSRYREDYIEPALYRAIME
Sfp inh = inhibitors of Bacillus subtilis Sfp phosphopantetheinyl transferase; Potency, µM, for the others: largest response in the series, negative = inhibition, most hits filed as inhibitors; 3.5% of 310,000 active; Biochemical Sfp PPTase activity, qHTS; Q9F4F7;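 also: the enzyme is Sfp with the accession as filed and its product quenches rhodamine fluorescence; 0% = enzyme reaction without inhibitor and -100% = no enzyme wells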
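Step 1, compound plus 15 nM Sfp-PPTase, 15 min, room temperature. Step 2, add rhodamine-CoA (5 uM) and BHQ-2-YbbR (12.5 uM). Step 3, read 525/598 nm fluorescence at 0 and 30 min.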
The depositor's hits bear a star; u = inconclusive; x = not tested or not shown; [ ] = another dose, or the depositor's remark. In the library only some 12% were active in any assay of this set; here they are far more common. Calls follow the shape of the dose curve; as a rule, active = well fitted curve in the direction sought with a large enough effect; inconclusive = small, poorly fitted or top-dose-only effect, or another doubt; inactive = no such curve, though single readings can be large; an effect the other way counts as inactive or inconclusive. Potency is read from the fitted curve at half-maximal effect.

SMILES	HP1b binding inh	BAZ2B inh	G9a inh	JMJD2A Tudor inh	Sfp inh
Cc1ccc(Nc2cc(C)nc3ncnn23)cc1	27.9%	-17.8%	70.8µM*	-12.6%	20.7%
O=C(CNC(=S)N(Cc1ccccc1)Cc1cccnc1)NCc1ccccc1	0.1%	-24.1%	-29.7%	-18.1%	16.5%
CCSc1nnc([C@@H]2CCCN2C(=O)OC(C)(C)C)o1	30.3%	12.1%	50.1µM*	-13.5%	-5.7%
COc1ccc(CNC(=O)C2CCN(c3nnc(-n4cccc4CNc4ccc(C)cc4)s3)CC2)c(OC)c1	0.9%	-21.7%	1.41µM*	-27.3%	x
O=C(Cc1ccc(F)cc1)Nc1cccc(-c2cn3c(n2)SCC3)c1	-18.0%	u	10µM*	-21.2%	1.2%
COc1ccc(NCc2cccn2-c2nnc(N3CCOCC3)s2)c(OC)c1	21.5%	-2.6%[57.1 µM]	u	-22.0%	x
CCC1Oc2ccc(C)cc2N(CC(=O)N(Cc2ccc(C)o2)C2CCCC2)C1=O (centres undefined)	4.3%	4.2%	u	-31.5%	17.8µM*
CCCc1[nH]nc2c1C(c1ccc(O)c(OC)c1)C(C#N)=C(N)O2 (centres undefined)	2.5%	-36.1%	50.1µM*	-15.7%	-6.4%
CC(=O)Nc1ccc(C23CC4CC(CC(C4)C2)C3)cc1	2.7%	-0.6%	u	-23.1%	-2.3%
CC1(C)CC(=O)C(N=Nc2cccnc2)=C(O)C1	3.7%	-5.8%	u	35.5µM*	-19.8%
O=C1N(CCCCN2C(=O)C3(OCCO3)c3ccccc32)c2ccccc2C12OCCO2	20.6%	-0.5%	10.2%[12.7 µM]	-23.2%	8.9%
Cc1ccc(NS(=O)(=O)c2ccc(C(=O)N3CC(C)CC(C)C3)cc2)cc1 (centres undefined)	19.5%	2.6%	-26.3%	-17.9%	x
O=C(Nc1ccc(S(=O)(=O)N2CCCC2)cc1)c1cccc(OC(F)F)c1	19.0%	7.3%	35.5µM*	-17.6%	x
CSc1ncccc1C(=O)OCC(=O)NC(=O)NCCC(C)C	33.3%	x	3.6%[59 µM]	0.6%	13.8%
NS(=O)(=O)c1ccc(CCNCC(=O)NCc2ccccc2Cl)cc1	-36.4%	50.1µM*	-6.3%	28.2µM*	-19.5%
COC(=O)c1ccc(Cn2nnc3sc4c(c3c2=O)CCCC4)cc1	30.5%	-9.0%	-2.6%[59 µM]	-8.9%	x
CCOC(=O)Cc1csc(NC(=O)c2csc3c2CCCC3)n1	13.2%	1.1%	35.5µM*	1.3%	-17.0%
COc1ccc2c(c1)C(=O)[C@H](OC(=O)Nc1ccc(C)c(Br)c1)[C@@H](c1ccc(OC)c(Br)c1)O2	x	x	x	x	10.5%
Cc1ccccc1N=Nc1ccc(N=Nc2c(O)ccc3ccccc23)c(C)c1	x	x	1.26µM*	x	13.8%
CC(=O)c1ccc(NC2c3ncccc3C(=O)N2Cc2ccc(F)cc2)cc1 (centres undefined)	13.5%	u	x	-8.3%	18.8%
NC(=O)[C@@H]1CCCNc2c(F)cc([N+](=O)[O-])cc2C(=O)N[C@@H](CO)C(=O)NCC(=O)N1	20.6%	-10.2%	u	-11.8%	23.6%
COc1ccc(-c2nc(NC(C)=O)sc2-c2ccc(OC)cc2)cc1	46.4%	-20.3%	u	-24.0%	8.8%
CSc1nnc(NC(=O)c2nc(S(=O)(=O)Cc3ccccc3F)ncc2Cl)s1	16.5%[57 µM]	-11.4%	28.2µM*	22.4µM*	u
O=C(NCCc1c[nH]c2ccccc12)c1cc([N+](=O)[O-])cc([N+](=O)[O-])c1	30.0%	-3.2%	10µM*	-24.4%	1.0%
CCOC(=O)C1CCCN(Cc2sccc2C)C1 (centres undefined)	u	50.1µM*	22.4µM*	2.82µM*	-27.3%
SMILES	HP1b binding inh	BAZ2B inh	G9a inh	JMJD2A Tudor inh	Sfp inh
COc1ccc(-c2sc(Nc3ccc(F)c(F)c3F)nc2CCC(=O)NN)cc1	-23.1%	-34.7%	-47.9%	56.2µM*	10.1%
CCc1ccccc1NC(=O)CCC(=O)c1cccs1	28.5%	-20.0%	11.6%	-13.6%	2.5%
CCCOc1ccc(/C=N/NC(=O)c2nnn(-c3nonc3N)c2-c2cccs2)cc1OC	36.2%	-6.3%	35.2%	-4.5%	9.2%
O=[N+]([O-])c1cc2no[n+]([O-])c2cc1N1CCCCC1	14.1µM*	x	x	44.7µM*	x
Cc1ccccc1C(=O)NC(=S)Nc1cccc(NC(=O)C(C)C)c1	20.3%	-11.5%	8.91µM*	u	3.9%
COc1ccccc1NCc1ccc([N+](=O)[O-])s1	u	50.1µM*	7.94µM*	u	-29.9%
O=c1cc(-c2ccccc2)oc2ccccc12	24.9%	-4.9%	-0.9%[12.7 µM]	-12.2%	x
COc1c(/C=N/NC(=O)c2ccncc2)c(CCN(C)C(C)=O)cc2c1OCO2	3.0%	-13.4%	50.1µM*	2.8%	14.1%
O=c1[nH][nH]c(C(F)(F)F)c1C=Nc1ccc(Cl)cc1	4.8%	-6.7%	-24.0%[12.7 µM]	-30.3%	-1.7%
Cc1cccn2cc(COc3ccc(-c4ccccc4)cc3)nc12	-4.5%	u	-2.5%[59 µM]	-25.0%	35.5µM*
Cc1ccccc1-n1sc2cc(F)ccc2c1=O	15.8µM*	4.47µM*	-112.7%	4.47µM*	0.562µM*
CCCC(=O)Nc1c(C(=O)OCC)[nH]c2ccccc12	11.6%	4.5%	-13.5%[59 µM]	-12.8%	-0.5%
CCCCc1cc(=O)oc2cc(OCC(=O)NCCN3CCOCC3)ccc12	24.9%	u	15.9%	-13.8%	11.4%
COc1ccc(-c2sc(Nc3ccccc3)n[n+]2-c2ccc(F)cc2)c(C)c1C	-3.0%	u	u	u	-3.4%
CS(=O)(=O)Nc1cccc(-c2nccc(-n3ccnc3)n2)c1	x	x	x	x	56.2µM*
COc1cccc(N=Cc2nc(-c3ccccc3)oc2OC(C)=O)c1	25.7%	-2.0%	50.1µM*	-11.0%	-15.7%
COc1ccc(CC(NC(=O)c2ccccc2)C(=O)NCC(=O)O)cc1 (centres undefined)	30.0%	10.5%	1.6%	-17.7%	19.1%
O=C(O)c1cn(-c2ccc(F)cc2)c2cc(N3CCNCC3)c(F)cc2c1=O	23.7%	x	u	50.1µM*	11.2%
CCC(CC)C(=O)Nc1cccc(C(=O)c2ccccc2)c1	-1.5%	-4.4%	14.4%[59 µM]	-22.4%	12.7%
O=C(NCCc1ccc(F)cc1)C1CCN(C(=O)Nc2ccccc2)CC1	44.7%	-4.7%	22.6%[12.7 µM]	-18.6%	x
